According to the supplement of paper PMC10681739:
The full ranking holds about 2,700 sequences; the median of “arbitrary fluorescence units” is about 4,100, and the highest 2% start at about 54,000. The list comes from a sample in which the highest values are over-represented; it also holds similar and randomly drawn sequences.

Target: T1, ETS1 (UniProt P14921)
T1 sequence: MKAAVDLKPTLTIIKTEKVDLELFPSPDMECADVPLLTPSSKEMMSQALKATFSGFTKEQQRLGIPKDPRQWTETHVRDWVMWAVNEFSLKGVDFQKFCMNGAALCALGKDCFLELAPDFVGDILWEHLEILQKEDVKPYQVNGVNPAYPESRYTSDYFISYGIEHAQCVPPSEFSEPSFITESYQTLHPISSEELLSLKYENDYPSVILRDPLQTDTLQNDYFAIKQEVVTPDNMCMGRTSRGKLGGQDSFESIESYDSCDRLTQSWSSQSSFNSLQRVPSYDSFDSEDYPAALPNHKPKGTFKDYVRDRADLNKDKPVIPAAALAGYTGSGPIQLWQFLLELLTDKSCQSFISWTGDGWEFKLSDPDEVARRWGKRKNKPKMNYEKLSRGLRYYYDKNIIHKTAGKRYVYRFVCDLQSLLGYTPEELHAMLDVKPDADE
Test: ETS1 binding intensity (PBM fluorescence) (arbitrary fluorescence units); higher = stronger binding
Settings: ETS1 concentration 10 nM
Protocol: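 gcPBM on wild-type 36-bp genomic probes with two neighbouring ETS1 sites (4-24 bp apart). Recombinant human ETS1 (10 nM) was detected with anti-ETS1 antibody fluorescence. Values are medians over 3 replicate spots. The probes sit in constant array flanks that are not printed.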

Question: Which ETS1 binding intensity does the source give for CCCACTTCCGGCAACAAGATAGAGCACTTCCGTCAA here?
Answer: Its ETS1 binding intensity is 77600.

Question: For TCAATTTCTCATTTCCCTGGAGGAAGCCCATAAAGT, which ETS1 binding intensity is on record?
Answer: The ETS1 binding intensity was 217.

Question: For GGAAAGACGGCAGGAAATGGGGAAGTGGGAGGGAGA, which ETS1 binding intensity is on record?
Answer: Its ETS1 binding intensity is 6220.

Question: With TGCGCCCCGTGCTTCCTGCCATCCTGTGCTCTCTGC as the sequence, how does the ETS1 binding intensity read?
Answer: Its ETS1 binding intensity is 9740.

Question: For ACCCGGAAGCGCTTCACCCAGCCTGAGCGGAAGAAC, which ETS1 binding intensity is on record?
Answer: The ETS1 binding intensity was 5640.

Question: For GGGCACTTCCGGGGCCGGCGCCCAGAGTTCCGGGAG, which ETS1 binding intensity is on record?
Answer: Its ETS1 binding intensity is 46800.

Question: Which ETS1 binding intensity does the source give for GTCACTTCCGGCCCCGAGTTCGAGCCGCTTCCGGGT here?
Answer: Its ETS1 binding intensity is 115000.

Question: For AAGGGAATCTGGGAAATGTAGTTTCCTGCAATCCAG, which ETS1 binding intensity is on record?
Answer: The ETS1 binding intensity was 540.

Question: With CGTCCCACATCCGCCGACACGCCCCTTCCGGCCTAA as the sequence, how does the ETS1 binding intensity read?
Answer: Its ETS1 binding intensity is 20000.

Question: For CTGCTACAGGAAATCGCTTGTTATTTCCTGTAATGC, which ETS1 binding intensity is on record?
Answer: The ETS1 binding intensity was 10900.

Question: With TCAGTGGGCGGAAGAGGTGGCCCCGGATGCTGCGGC as the sequence, how does the ETS1 binding intensity read?
Answer: Its ETS1 binding intensity is 1430.

Question: Which ETS1 binding intensity does the source give for AGCCCCACCATTTCCTGTGACTTCCTGGAGCCTGGC here?
Answer: The ETS1 binding intensity was 25600.

Question: For CCGGGAGCTCCGGATGCAGACAGGAAGTGGGCAGGG, which ETS1 binding intensity is on record?
Answer: Its ETS1 binding intensity is 9950.

Question: For CATCCTTGGCATTTCCTCTGAGGAAGCTCGCACCCC, which ETS1 binding intensity is on record?
Answer: The ETS1 binding intensity was 3550.

Question: With AGTCACACAGGAAATGGAGCCAGGGGATGTGCTCAA as the sequence, how does the ETS1 binding intensity read?
Answer: Its ETS1 binding intensity is 14800.

Question: How did the ETS1 binding intensity turn out when AGTCTAGTTGCCAGGAAACAGGATGTGGGAGGGACA was run?
Answer: Its ETS1 binding intensity is 3800.

Question: For TGCGCATTTCCGCTCCTTGCCGGTTTTCCGGACCTC, which ETS1 binding intensity is on record?
Answer: The ETS1 binding intensity was 36000.

Question: With ACCCCCTGGCGGATGCTGTGTGTTTCCTGTGCTTAG as the sequence, how does the ETS1 binding intensity read?
Answer: The ETS1 binding intensity was 3420.

Question: TCTCGACTTCCGGTTCACCCAGCATTTCCTCTTCCC was tested. Which ETS1 binding intensity did it give?
Answer: Its ETS1 binding intensity is 103000.

Question: How did the ETS1 binding intensity turn out when CCCGGTAGCCGCCGGAAAACTTCCGCCGAGACCGGA was run?
Answer: The ETS1 binding intensity was 4420.

Question: TCCTCCTCACTTCCGCCGGAGCGGAAACGGTGAGGA was tested. Which ETS1 binding intensity did it give?
Answer: The ETS1 binding intensity was 31200.

Question: For GGTGTTCCGGACCCGCGCGGTGCGGGGAGGAAGGCC, which ETS1 binding intensity is on record?
Answer: The ETS1 binding intensity was 1700.

Question: With TCAACATCCTGCTTCTCAGGGCACCACAGGAAATGT as the sequence, how does the ETS1 binding intensity read?
Answer: The ETS1 binding intensity was 36600.

Question: GTAACAGGAAGAAAATAATTTACCACATCCTTTATT was tested. Which ETS1 binding intensity did it give?
Answer: The ETS1 binding intensity was 975.

Question: For CCTGAGTTTCCTTGTCTGGAGCTGCAGGATATTTGT, which ETS1 binding intensity is on record?
Answer: Its ETS1 binding intensity is 800.

Question: With TGTTTACTTCCGGCTTTTCGCCTAATTCCGGCGGCC as the sequence, how does the ETS1 binding intensity read?
Answer: The ETS1 binding intensity was 55000.

Question: ATCACCAGCCTTCCTGTGGGACCGGAAAGGCAGTAG was tested. Which ETS1 binding intensity did it give?
Answer: The ETS1 binding intensity was 2720.

Question: With GACCGCAGGAAGGGACGCGGCCGCACTTCCGGCGAC as the sequence, how does the ETS1 binding intensity read?
Answer: Its ETS1 binding intensity is 8620.

Question: CAAGCGATTCTTCCGCCTCAACTTCCTGAGTAGCTG was tested. Which ETS1 binding intensity did it give?
Answer: Its ETS1 binding intensity is 5800.

Question: For GAGGTGGGGAGGAAGAGCTGCCGGAAGTAGGCGGTG, which ETS1 binding intensity is on record?
Answer: Its ETS1 binding intensity is 5440.

Question: For GCCGAGGACACTTCCGCGGGCGGAACCTGCCGGCAC, which ETS1 binding intensity is on record?
Answer: The ETS1 binding intensity was 5200.

Question: Which ETS1 binding intensity does the source give for CGGCGTCAGCGGAACGGGCGGCTTCCGGCCGCGGCG here?
Answer: Its ETS1 binding intensity is 8120.

Question: For CGCCGCATCCGGTAGCGAGAGTTCAACTTCCTGACT, which ETS1 binding intensity is on record?
Answer: The ETS1 binding intensity was 56600.

Question: For GTAATACTTCGGGGAAATGCAGGATGCAGCTGCTGC, which ETS1 binding intensity is on record?
Answer: Its ETS1 binding intensity is 243.

Question: Which ETS1 binding intensity does the source give for GATGACCTGCCATTTCCCCAGGAAAGCTGAGACCCC here?
Answer: The ETS1 binding intensity was 201.

Question: Which ETS1 binding intensity does the source give for TATAAAACCATTTCCTTCTCTGGGAAATGAGATGTC here?
Answer: Its ETS1 binding intensity is 3370.

Question: For GCGGCTTGGGCCTTCCGGCTTTCCGTCCGCCGCGGC, which ETS1 binding intensity is on record?
Answer: The ETS1 binding intensity was 7060.

Question: Which ETS1 binding intensity does the source give for CGGGACCGGAAGTGACGCAGAGAAGTTTCCGGGACT here?
Answer: Its ETS1 binding intensity is 56800.

Question: How did the ETS1 binding intensity turn out when AGCACTTCCTGTTTGATCTCTATGATCCATCCTGTT was run?
Answer: The ETS1 binding intensity was 106000.

Question: GACAGGAAGGCTACAGGCTGCCTGTGGCTTCCGTGT was tested. Which ETS1 binding intensity did it give?
Answer: Its ETS1 binding intensity is 386.

Question: How did the ETS1 binding intensity turn out when TTCACCCCACCACTTCCTCATCCTGATCTCAGCTCA was run?
Answer: The ETS1 binding intensity was 2880.

Question: How did the ETS1 binding intensity turn out when GACAGTTTCCTCTTTCACACTAGAATATCCTGTTGT was run?
Answer: Its ETS1 binding intensity is 10900.

Question: Which ETS1 binding intensity does the source give for CCCAGCGAGAGGTTTCCTCTTCCGGCACCTGACCCC here?
Answer: The ETS1 binding intensity was 4930.

Question: With GCGCCACTTCCGGCAGCGAAGTCACTTCCGCGGAGG as the sequence, how does the ETS1 binding intensity read?
Answer: Its ETS1 binding intensity is 57600.

Question: TTCTTCACAAGCGGATGTCACTTCCTGCCTGTGACA was tested. Which ETS1 binding intensity did it give?
Answer: Its ETS1 binding intensity is 17200.

Question: How did the ETS1 binding intensity turn out when GCTTGGCAGTCAGGAAGGACTTCCTGTTTCTGCTTC was run?
Answer: The ETS1 binding intensity was 14400.

Question: Which ETS1 binding intensity does the source give for GGGCCTAGGAAATGCCGCACTACAACTTCCGTCGGG here?
Answer: Its ETS1 binding intensity is 992.

Question: With CGTGAGCGGAAGCGGCGCCATTCGTCTTCCGAGCGC as the sequence, how does the ETS1 binding intensity read?
Answer: The ETS1 binding intensity was 6670.

Question: With GGCGGCGACGGAAGTGAAGTCACTTCCGGGCTGGGG as the sequence, how does the ETS1 binding intensity read?
Answer: The ETS1 binding intensity was 21300.

Question: Which ETS1 binding intensity does the source give for GCCCCACTTCCCTCCCGCGGTCACACTTCCGGCGGC here?
Answer: Its ETS1 binding intensity is 12500.

Question: How did the ETS1 binding intensity turn out when CCCCACATCCGGTGCGGCGACGCCACTTCCGCCCAC was run?
Answer: Its ETS1 binding intensity is 78100.

Question: With CAGGCCGGAAGTACGTGAGAGGAGACTTCCGGCCAC as the sequence, how does the ETS1 binding intensity read?
Answer: The ETS1 binding intensity was 31200.

Question: Which ETS1 binding intensity does the source give for CCTCAGGATGGCATCAGCCTGTGACCACTTCCTGTG here?
Answer: The ETS1 binding intensity was 2200.

Question: CAACGGCAGCTTCCTGCGGCGCCGGAAACGCTTCAA was tested. Which ETS1 binding intensity did it give?
Answer: Its ETS1 binding intensity is 12100.

Question: CTTAGTTTCCTCTGGCGATGCTAAAGAGGAAGTTAC was tested. Which ETS1 binding intensity did it give?
Answer: Its ETS1 binding intensity is 2440.

Question: How did the ETS1 binding intensity turn out when CAGACTTCCGGGGTCGAGAACTACAACTTCCGACTT was run?
Answer: Its ETS1 binding intensity is 61700.

Question: For TCCGCGTCCCCACATCCTCCGGATGCCCAGCGGTTG, which ETS1 binding intensity is on record?
Answer: The ETS1 binding intensity was 1980.

Question: Which ETS1 binding intensity does the source give for TTATTCTGTTTCCGGCAGTTTTACTTCCGTTTGTTT here?
Answer: The ETS1 binding intensity was 15900.

Question: GTCACTTCCGGCGCCCGCCTACACGCACTTCCGTTC was tested. Which ETS1 binding intensity did it give?
Answer: Its ETS1 binding intensity is 88200.

Question: Which ETS1 binding intensity does the source give for CTATGGTAGGAAACCCAGAAAACAGGAAGTGGCCTC here?
Answer: Its ETS1 binding intensity is 3030.
